In PubChem BioAssay AID1159580 (chemical genetic matrix, 2015):
In all, about 5,500 compounds went through this assay and about 2,000 (36%) were called active. Inconclusive results (about 18%) are left out. No stated cut-off is given here; in the data, active means normalized growth mostly below about 0.91 (no sharp cut-off); inconclusive means no clear call, values can overlap the other calls; inactive means mostly above about 0.92. The list shows a part of the results.

Test: chemical genetic growth profiling, strain panel (AID 1159580);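 further: tested at 20 µM; growth read once vehicle control cultures reached saturation at 30 °C; 1 = growth at the plate median or of vehicle wells; lower values mean less growth of the strain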
Details: growth OD

Measured: normalized growth

Cc1ccc(Cl)c(Nc2ccccc2C(=O)O)c1Cl
active: S. cerevisiae deletion strains, locus YJR075W, strain HOC1, hits give low values 0.877 | S. cerevisiae deletion strains, locus YKL160W, strain elf1, hits give low values 0.824 | S. cerevisiae deletion strains, locus YKR001C, strain vps1, hits give low values 0.581 | S. cerevisiae deletion strains, locus YKR026C, strain gcn3, hits give low values 0.893 | S. cerevisiae deletion strains, locus YKR091W, strain srl3, hits give low values 0.879 | S. cerevisiae deletion strains, locus YLL001W, strain dnm1, hits give low values 0.815 | S. cerevisiae deletion strains, locus YLL026W, hits give low values 0.893 | S. cerevisiae deletion strains, locus YLL041C, strain sdh2, hits give low values 0.886 | S. cerevisiae deletion strains, locus YLR027C, strain aat2, hits give low values 0.907 | S. cerevisiae deletion strains, locus YLR039C, strain RIC1, hits give low values 0.399 | S. cerevisiae deletion strains, locus YLR102C, strain apc9, hits give low values 0.887 | S. cerevisiae deletion strains, locus YLR221C, strain rsa3, hits give low values 0.809 | S. cerevisiae deletion strains, locus YLR258W, strain gsy2, hits give low values 0.852 | S. cerevisiae deletion strains, locus YLR262C, strain YPT6 (second series), hits give low values 0.499 | S. cerevisiae deletion strains, locus YLR262C, strain YPT6, hits give low values 0.492 | S. cerevisiae deletion strains, locus YLR268W, strain sec22, hits give low values 0.77 | S. cerevisiae deletion strains, locus YLR320W, strain mms22, hits give low values 0.659 | S. cerevisiae deletion strains, locus YLR330W, strain CHS5, hits give low values 0.893 | S. cerevisiae deletion strains, locus YLR342W, strain FKS1 (second series), hits give low values 0.789 | S. cerevisiae deletion strains, locus YLR342W, strain FKS1, hits give low values 0.857 | S. cerevisiae deletion strains, locus YLR370C, strain arc18, hits give low values 0.83 | S. cerevisiae deletion strains, locus YLR371W, strain rom2, hits give low values 0.894 | S. cerevisiae deletion strains, locus YLR384C, strain iki3, hits give low values 0.893 | S. cerevisiae deletion strains, locus YLR418C, strain cdc73, hits give low values 0.649 | S. cerevisiae deletion strains, locus YML016C, strain PPZ1, hits give low values 0.894 | S. cerevisiae deletion strains, locus YML032C, strain rad52, hits give low values 0.862 | S. cerevisiae deletion strains, locus YML120C, strain ndi1, hits give low values 0.795 | S. cerevisiae deletion strains, locus YML124C, strain tub3, hits give low values 0.888 | S. cerevisiae deletion strains, locus YMR058W, strain fet3, hits give low values 0.866 | S. cerevisiae deletion strains, locus YMR078C, strain ctf18, hits give low values 0.896 | S. cerevisiae deletion strains, locus YMR125W, strain sto1, hits give low values 0.854 | S. cerevisiae deletion strains, locus YMR129W, hits give low values 0.889 | S. cerevisiae deletion strains, locus YMR205C, strain PFK2, hits give low values 0.737 | S. cerevisiae deletion strains, locus YMR223W, strain ubp8, hits give low values 0.82 | S. cerevisiae deletion strains, locus YMR231W, strain pep5, hits give low values 0.843 | S. cerevisiae deletion strains, locus YMR263W, strain SAP30, hits give low values 0.873 | S. cerevisiae deletion strains, locus YNL071W, strain lat1, hits give low values 0.702 | S. cerevisiae deletion strains, locus YNL175C, strain NOP13, hits give low values 0.907 | S. cerevisiae deletion strains, locus YNL197C, strain WHI3, hits give low values 0.893 | S. cerevisiae deletion strains, locus YNL209W, strain ssb2, hits give low values 0.917 | S. cerevisiae deletion strains, locus YNL224C, strain SQS1, hits give low values 0.915 | S. cerevisiae deletion strains, locus YNL307C, strain MCK1, hits give low values 0.645 | S. cerevisiae deletion strains, locus YNL322C, strain KRE1 (second series), hits give low values 0.903 | S. cerevisiae deletion strains, locus YNL322C, strain KRE1, hits give low values 0.893 | S. cerevisiae deletion strains, locus YNR049C, strain mso1, hits give low values 0.885 | S. cerevisiae deletion strains, locus YNR052C, strain pop2, hits give low values 0.835 | S. cerevisiae deletion strains, locus YOL147C, strain pex11, hits give low values 0.868 | S. cerevisiae deletion strains, locus YOR061W, strain CKA2, hits give low values 0.882 | S. cerevisiae deletion strains, locus YOR069W, strain VPS5, hits give low values 0.891 | S. cerevisiae deletion strains, locus YOR070C, strain gyp1, hits give low values 0.864 | S. cerevisiae deletion strains, locus YOR083W, strain WHI5, hits give low values 0.868 | S. cerevisiae deletion strains, locus YOR106W, strain vam3, hits give low values 0.85 | S. cerevisiae deletion strains, locus YOR144C, strain elg1, hits give low values 0.898 | S. cerevisiae deletion strains, locus YOR184W, strain ser1, hits give low values 0.621 | S. cerevisiae deletion strains, locus YOR265W, strain rbl2, hits give low values 0.892 | S. cerevisiae deletion strains, locus YOR270C, strain vph1, hits give low values 0.617 | S. cerevisiae deletion strains, locus YOR290C, strain snf2, hits give low values 0.746 | S. cerevisiae deletion strains, locus YOR316C, strain cot1, hits give low values 0.881 | S. cerevisiae deletion strains, locus YPL051W, strain arl3, hits give low values 0.771 | S. cerevisiae deletion strains, locus YPL078C, strain atp4, hits give low values 0.774 | S. cerevisiae deletion strains, locus YPL240C, strain hsp82, hits give low values 0.879 | S. cerevisiae deletion strains, locus YPL241C, strain CIN2, hits give low values 0.943 | S. cerevisiae deletion strains, locus YPR119W, strain clb2, hits give low values 0.87 | S. cerevisiae deletion strains, locus YPR163C, strain tif3, hits give low values 0.903 | S. cerevisiae deletion strains, locus YPR167C, strain met16, hits give low values 0.882 | S. cerevisiae deletion strains, strain wtn01, hits give low values 0.859 | S. cerevisiae strains, strain wild type, hits give low values 0.888
inactive: S. cerevisiae deletion strains, locus YJR066W, strain TOR1, hits give low values 0.963 | S. cerevisiae deletion strains, locus YKL009W, strain mrt4, hits give low values 0.97 | S. cerevisiae deletion strains, locus YKL068W, hits give low values 0.975 | S. cerevisiae deletion strains, locus YKL085W, strain MDH1 (second series), hits give low values 0.957 | S. cerevisiae deletion strains, locus YKL085W, strain MDH1, hits give low values 0.957 | S. cerevisiae deletion strains, locus YLR058C, strain SHM2, hits give low values 0.895 | S. cerevisiae deletion strains, locus YLR113W, strain HOG1, hits give low values 1.02 | S. cerevisiae deletion strains, locus YLR357W, strain rsc2, hits give low values 0.994 | S. cerevisiae deletion strains, locus YMR307W, strain GAS1, hits give low values 0.638 | S. cerevisiae deletion strains, locus YNL067W, strain RPL9B, hits give low values 0.92 | S. cerevisiae deletion strains, locus YNL153C, strain GIM3, hits give low values 0.898 | S. cerevisiae deletion strains, locus YNL183C, strain NPR1, hits give low values 0.992 | S. cerevisiae deletion strains, locus YNL233W, strain BNI4, hits give low values 0.913 | S. cerevisiae deletion strains, locus YNL248C, strain rpa49, hits give low values 0.931 | S. cerevisiae deletion strains, locus YNL250W, strain rad50, hits give low values 0.993 | S. cerevisiae deletion strains, locus YNL271C, strain bni1, hits give low values 0.955 | S. cerevisiae deletion strains, locus YNL298W, strain CLA4, hits give low values 0.932 | S. cerevisiae deletion strains, locus YOL006C, strain TOP1, hits give low values 0.697 | S. cerevisiae deletion strains, locus YOL012C, strain htz1 0.653 | S. cerevisiae deletion strains, locus YOR001W, strain rrp6, hits give low values 0.95 | S. cerevisiae deletion strains, locus YOR080W, strain dia2, hits give low values 0.914 | S. cerevisiae deletion strains, locus YOR083W, strain WHI5 (second series), hits give low values 0.971 | S. cerevisiae deletion strains, locus YOR136W, strain idh2, hits give low values 0.953 | S. cerevisiae deletion strains, locus YOR231W, strain MKK1, hits give low values 1.01 | S. cerevisiae deletion strains, locus YPL106C, strain sse1, hits give low values 1.04 | S. cerevisiae deletion strains, locus YPL256C, strain CLN2, hits give low values 0.996 | S. cerevisiae deletion strains, locus YPR141C, strain kar3, hits give low values 0.963
